Measurements reported in PubChem BioAssay AID743314 (Broad Institute, 2014).
Entries with a potency or affinity are not part of this list. Results filed as inconclusive are left out. Active and inactive are the calls of the source.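 The calls were made as follows: active = fitted half-maximal concentration no higher than twice the top tested dose, in every repeat run; inconclusive = repeat runs disagree, poor fit, or flat partial inhibition; inactive = the rest.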

Target: Endoplasmic reticulum aminopeptidase 1 (Homo sapiens) (UniProt Q9NZ08)
Test: ERAP1 aminopeptidase inhibitors, dose response, biochemical, cherry-pick, set 2, plate reader (AID 743314)

Endoplasmic reticulum aminopeptidase 1 (Homo sapiens), sequence (Q9NZ08 whole entry, looked up): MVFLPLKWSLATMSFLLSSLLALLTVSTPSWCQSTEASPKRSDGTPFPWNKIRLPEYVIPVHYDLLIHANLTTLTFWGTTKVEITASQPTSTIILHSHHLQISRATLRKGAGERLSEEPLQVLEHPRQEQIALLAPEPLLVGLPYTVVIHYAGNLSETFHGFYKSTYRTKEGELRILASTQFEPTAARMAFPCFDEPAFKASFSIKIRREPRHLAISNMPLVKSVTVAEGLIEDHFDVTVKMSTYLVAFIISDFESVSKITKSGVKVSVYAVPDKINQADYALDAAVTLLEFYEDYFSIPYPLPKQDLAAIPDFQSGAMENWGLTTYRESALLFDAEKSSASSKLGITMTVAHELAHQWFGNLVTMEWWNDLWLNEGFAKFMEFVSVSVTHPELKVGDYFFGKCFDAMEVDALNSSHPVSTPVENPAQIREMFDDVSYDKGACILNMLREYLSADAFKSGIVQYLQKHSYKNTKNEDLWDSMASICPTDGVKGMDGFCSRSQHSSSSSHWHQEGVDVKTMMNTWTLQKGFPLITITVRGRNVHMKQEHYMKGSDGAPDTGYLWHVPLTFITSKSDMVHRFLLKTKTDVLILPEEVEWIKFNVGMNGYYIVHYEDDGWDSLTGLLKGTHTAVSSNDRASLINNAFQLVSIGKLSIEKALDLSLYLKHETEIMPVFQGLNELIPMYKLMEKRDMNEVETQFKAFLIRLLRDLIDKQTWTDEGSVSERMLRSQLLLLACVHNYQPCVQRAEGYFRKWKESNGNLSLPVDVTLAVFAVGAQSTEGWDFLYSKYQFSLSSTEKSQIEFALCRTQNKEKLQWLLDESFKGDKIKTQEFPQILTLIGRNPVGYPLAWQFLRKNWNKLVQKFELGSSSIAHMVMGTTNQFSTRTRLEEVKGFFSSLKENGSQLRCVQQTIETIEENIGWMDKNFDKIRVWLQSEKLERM

Compound | outcome
Cc1cc(=O)oc2cc(OCC(=O)N3CCN(C(C)c4ccccc4)CC3)c(Cl)cc12 (configuration not stated) | inactive
Cc1cc(OCC(=O)NC(Cc2ccc(Cl)cc2)C(=O)O)c2c3c(c(=O)oc2c1)CCCC3 (configuration not stated) | inactive
